# From PubChem
# PHOSPHO1 block: PubChem AID 1565. Phosphoethanolamine/phosphocholine phosphatase (Homo sapiens), Q8TCT1. recombinant PHOSPHO1, absorbance phosphatase assay. inhibition, % at 13.3 µM. 1.1% of 290,000 active; in the data active = inhibition above about 60%
# Target sequence (Q8TCT1 whole entry, looked up): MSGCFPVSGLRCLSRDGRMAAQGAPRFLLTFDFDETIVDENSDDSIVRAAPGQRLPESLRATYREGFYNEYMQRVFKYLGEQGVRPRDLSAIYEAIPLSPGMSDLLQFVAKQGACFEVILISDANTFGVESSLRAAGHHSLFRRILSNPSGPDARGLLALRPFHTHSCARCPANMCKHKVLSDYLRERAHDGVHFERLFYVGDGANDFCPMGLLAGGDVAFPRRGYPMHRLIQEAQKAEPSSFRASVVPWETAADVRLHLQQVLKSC
# A3A deaminase: APOBEC3A ssDNA deaminase inhibitors, primary screen, selectivity assay for APOBEC3G inhibitor project, biochemical, FAM/TAMRA oligo cleavage fluorescence | DNA dC->dU-editing enzyme APOBEC-3A (Homo sapiens), P31941 | recombinant A3A, FAM/TAMRA ssDNA deamination fluorescence | inhibition, % at 20 µM | 0.41% of 330,000 active;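 active = at least 40% inhibition at 20 µM here, with at most 30% in a related deaminase screen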;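 note: plate controls were A3A with DMSO for no effect and wells lacking A3A enzyme for full effect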
# Target sequence (P31941 whole entry, looked up): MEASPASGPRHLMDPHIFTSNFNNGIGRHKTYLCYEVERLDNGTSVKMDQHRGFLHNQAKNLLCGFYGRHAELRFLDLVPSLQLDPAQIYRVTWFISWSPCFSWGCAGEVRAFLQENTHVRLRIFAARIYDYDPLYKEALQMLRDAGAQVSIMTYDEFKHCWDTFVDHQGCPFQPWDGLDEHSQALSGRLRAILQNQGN
# esBAF inh: Bmi1 luciferase reporter increase in mESCs, primary screen, esBAF inhibitor project, mouse ES cells, Bmi1 luciferase knock-in, single point. 24 h; 100% = twice the neutral-well signal. reporter increase, % at 12.5 µM. 2% of 350,000 active; in the data active = activation above about 40%; inconclusive = no clear call, values can overlap the other calls;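 note: 0% = median of the plate's neutral control wells and 100% = double that signal; a rise in the Bmi1 reporter signal indicates esBAF inhibition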
# Wnt act: Wnt/beta-catenin pathway activators, primary screen, cell-based, plate reader, single point | 1.2% of 300,000 active | AID 743398, 2014 | activation, % at 9.35 µM | Wnt/beta-catenin reporter cell assay, activator; in the data active = activation above about 30%, passing the limit was not always enough; inconclusive = no clear call, values can overlap the other calls;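 note: 0% = neutral control wells and 100% = positive control wells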
# APOBEC3G inh: APOBEC3G DNA deaminase inhibitors, primary screen, biochemical, fluorescence, single-stranded DNA substrate, uHTS; DNA dC->dU-editing enzyme APOBEC-3G (Homo sapiens), Q9HC16; recombinant A3G, ssDNA deamination FAM/TAMRA fluorescence; inhibition, % at 20 µM; 0.28% of 330,000 active; AID 493012, 2011;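 active = inhibition of at least 40% at 20 µM, with no more than 30% in the related APOBEC3A deaminase screen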;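 note: plate controls were DMSO wells with A3G for no effect and wells lacking A3G enzyme for full effect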
# MITF act: activators of MITF-driven TRPM1 promoter reporter, primary screen, cell-based, SK-MEL-5, luciferase, single point; SK-MEL-5 TRPM1-promoter luciferase, 24 h; % of positive control, neutral wells = 0; activation, % at 12.5 µM; 0.75% of 300,000 active; AID 588334, 2011;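 active = mean activation of at least 80% with every replicate also reaching 80%; inconclusive = mean reaches 80% but some replicate falls short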;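 note: 0% = neutral control wells and 100% = parthenolide positive control wells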
# * = called active by the depositor; ? = inconclusive; . = no result shown. This is a sample that favours compounds with a hit; in the whole collection about 3.6% have one here.
SMILES,PHOSPHO1 block,A3A deaminase,esBAF inh,Wnt act,APOBEC3G inh,MITF act
COc1ccccc1OCC(=O)Nc1nnc(-c2ccco2)s1,74*,.,3,.,.,4
C[C@@H]1CN([C@H](C)CO)C(=O)c2cccc(NS(=O)(=O)c3ccc(Cl)cc3)c2O[C@H]1CN(C)S(=O)(=O)c1cn(C)cn1,.,.,-6,.,.,.
CCn1nc(C(=O)N2CCN(Cc3nc4ccccc4s3)CC2)c2ccccc2c1=O,.,1,53*,-2,0,35
CCOC(=O)c1cc(C#N)c(SCC(=O)c2cc(C#N)c(SC)nc2C)nc1C,73*,-4,2,-1,-9,-7
Cc1cc(C)c2c(n1)sc1c(=O)n(CC(=O)c3ccccc3)cnc12,27,1,47*,?,2,.
CC(=O)NC(=S)NNC(=O)COc1ccc([N+](=O)[O-])cc1,67*,-3,.,-1,20,-2
S=c1[nH]nc(-c2ccncc2)n1/N=C/c1cccc(Cl)c1,-15,-4,.,-1,53*,.
CCC(=O)N(C)C[C@H]1[C@H](c2ccc(C3=CCCC3)cc2)[C@@H](CO)N1C(=O)CC,.,.,-4,.,.,.
Cc1noc(C)c1NC(=O)Nc1ccc2c(c1)C(=O)N([C@@H](C)CO)C[C@H](C)[C@H](CN(C)Cc1ccccc1)O2,.,.,-1,.,.,.
C[C@@H]1CCCCO[C@H](CN(C)C(=O)CCC(F)(F)F)[C@H](C)CN([C@@H](C)CO)C(=O)c2cc(NS(=O)(=O)c3ccccc3)ccc2O1,.,.,6,.,.,.
Cc1cc(C)n(CCc2nc(-c3ccc(-c4ccccc4)cc3)cs2)n1,3,-2,70*,20,-3,44
COCC(=O)Nc1ccc2c(c1)C(=O)N(C)[C@@H]1CC[C@@H](CC(=O)NCc3ccccc3F)O[C@H]1CO2,.,.,-4,.,.,.
COc1ccc(OC)c(-c2cc(C(=O)NC3CCCC3)c3ccccc3n2)c1,19,2,-12,2,-4,1
CCCN1[C@@H]2c3ccc(C4=CCCC4)c(=O)n3C[C@@H]2[C@@H](CO)[C@@H]1C(=O)NCCCN(C)C,.,.,4,.,.,.
c1cn2cc(-c3ccc4c(c3)OCO4)nc2s1,68*,-3,13,.,-11,.
C[C@@H]1CN([C@H](C)CO)C(=O)Cc2cc(NC(=O)Cn3cnnn3)ccc2O[C@@H]1CN(C)Cc1ccc2c(c1)OCO2,.,.,-2,.,.,.
CCC(=O)N(C)C[C@@H]1Oc2cc(-c3cccc(F)c3)ccc2S(=O)(=O)N([C@H](C)CO)C[C@H]1C,.,.,2,.,.,.
S=C1NC(c2ccccc2)N2C(=S)NC(c3ccccc3)N12 (stereo not drawn),1,-3,34,.,39,.
CN(CCn1ccnc1)Cc1cn(-c2ccccc2)nc1-c1ccc2c(c1)OCO2,60*,-7,.,1,-11,-4
Cc1ccc(-c2nc(NC(=O)CSc3cc(C)c4ccccc4n3)ns2)cc1,60*,2,-1,2,-4,12
CCc1ccccc1Nc1nc(N)nc(CSc2nnnn2C)n1,36,1,.,4,-2,-2
COc1ccc(/C=N/NC(=O)Cc2cccs2)cc1,6,-2,59*,25,-5,.
O=c1c2ccc(Cl)cc2nc(-c2ccc([N+](=O)[O-])cc2)n1O,7,1,-6,0,0,-2
COc1ccccc1C(=O)Nc1ccccc1C(=O)NC1CCCCC1,51,-5,1,-4,-6,-11
O=C(NN=C1C2CC3CC1CC(Cl)(C3)C2)c1ccccn1,-5,-2,48*,.,-5,8
SMILES,PHOSPHO1 block,A3A deaminase,esBAF inh,Wnt act,APOBEC3G inh,MITF act
COc1ccccc1NS(=O)(=O)c1cc(NC(=O)c2ccc(NC(C)=O)cc2)ccc1N1CCOCC1,.,.,4,-3,.,13
O=C(COC(=O)CC1CC2CCC1C2)NCc1ccccc1 (stereo not drawn),.,-3,-1,-2,-3,17
O=C(Nc1ccc(F)cc1)c1ccccc1,11,2,81*,-6,-1,104*
Cc1ccc(S(=O)(=O)N2CCN(C(=O)CSc3nnc(C)c(=O)[nH]3)CC2)cc1,90*,2,-10,3,-4,-3
COc1ccc(NC(=O)/C(=C\c2ccc3c(c2)OCO3)NC(C)=O)cc1,-21,0,.,47*,-2,-1
C[C@H](CO)N1C[C@H](C)[C@@H](CN(C)Cc2ccc(C(=O)Nc3ccccc3N)cc2)Oc2ccc(NC(=O)Cn3cnnn3)cc2CC1=O,.,.,-4,.,.,.
CCOC(=O)c1cnn2c(C)cc(-c3ccc(F)cc3)nc12,6,0,12,.,-2,91*
C/C=C/c1ccc2c(c1)O[C@@H](CN(C)C(=O)c1ccccc1F)[C@@H](C)CN([C@@H](C)CO)S2(=O)=O,.,.,4,.,.,.
Oc1oc(-c2ccc(Br)cc2)nc1/C=N/c1ccccn1,-26,-2,.,37*,-4,49
COC(=O)C1=C(C)N(C)C(=NCc2cccc(C(F)(F)F)c2)NC1c1cccc(F)c1 (stereo not drawn),.,.,.,-4,.,.
Cc1ccc(/C=N/NC(=O)c2ccco2)cc1,-10,-5,.,39*,-11,.
CCOc1cccc(/C=C/c2ccc3cccc(O)c3n2)c1OC,20,-5,34,40*,-9,10
Cc1cc(C)nc(SCc2csc(N)n2)n1,84*,0,-4,.,-6,10
O=C(Nc1cccc(F)c1)c1ccc2c(c1)OCCO2,10,0,40,-1,-3,36
C=CCn1c(-c2cccn(Cc3ccc(Cl)cc3)c2=O)n[nH]c1=S,99*,-4,6,6,26,2
COc1ccc(-c2n[nH]c(=S)n2/N=C/C=C\c2ccccc2OC)cc1,66*,-2,.,2,0,7
CC(C)(C)c1ccc(OCCn2ccccc2=O)cc1,3,4,60*,62*,1,.
O=C(Nc1cccc([N+](=O)[O-])c1)c1cc2ccccc2cc1O,33,-2,.,-14,-4,-54
Cc1ccc(C(=O)Nc2ccsc2C(=O)O)cc1,28,-2,.,26,-3,28
S=c1[nH]nc(Cc2c[nH]c3ccccc23)o1,61*,-5,-3,.,5,-3
COC(=O)C1C(=O)c2c([nH]c(C(=O)OC3CCCC3C)c2C)CC1C (stereo not drawn),14,1,74*,26,8,99*
CN1CCC[C@H]1CCNC(=O)c1c(-c2ccsc2)sc2ccccc12,.,0,11,0,-8,11
CC(C)Cn1c(-c2ccco2)csc1=Nc1cccnc1,47,2,-1,.,3,-8
CN(C)C(=O)[C@H]1[C@H](CO)[C@H]2Cn3c(ccc(C4=CCCCC4)c3=O)[C@H]2N1C(=O)c1ccccc1F,.,.,0,.,.,.
COc1ccc(-c2cc(C(=O)NCC(C)C)no2)cc1,7,4,.,.,0,87*
O=[N+]([O-])c1cccc(C(=S)N2CCN(c3ccccc3)CC2)c1,79*,-5,-4,-6,19,5
